# Laboratory results taken from PubChem BioAssay (NCATS).
# Records with an inconclusive call do not appear. A call without a number means that no potency is given here. Calls of active or inactive are those of the source. Unless noted, calls follow the shape of the dose curve; as a rule, active = well fitted curve in the direction sought with a large enough effect; inconclusive = small, poorly fitted or top-dose-only effect, or another doubt; inactive = no such curve, though single readings can be large; an effect the other way counts as inactive or inconclusive.
# Assays:
# [1] = target: Cytochrome P450 3A4 (Homo sapiens) (UniProt P08684); experiment: qHTS Assay for Inhibitors and Substrates of Cytochrome P450 3A4 (AID 884); conditions: recombinant CYP3A4, Luciferin-PPXE luminescence; series mostly up to 57.1 µM; also: nearly all actives have a fitted effect of over 50% in size
# Procedure, shortened: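 20 nM human CYP3A4 with 25 uM Luciferin-PPXE (at KM) in 200 mM KPO4, preincubated 10 min with compound; NADPH regeneration started a 60 min RT reaction. Luciferin detected by luminescence, normalized to 57 uM ketoconazole as full inhibition.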
# [2] = Confirmation and Secondary Assay for Modulators of Hemoglobin Beta Chain Splicing at IVS2 705 locus (AID 930); conditions: HeLa EGFP-705 splicing reporter, GFP fluorescence, 48 h; series mostly up to 46.1 µM;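 also: HeLa cells stably expressing the EGFP-705 splicing reporter; GFP fluorescence per well restored by corrected splicing of the IVS2-705 intron in EGFP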
# Procedure, shortened: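 Secondary splice-site specificity test uses HeLa expressing CMV-driven EGFP interrupted by IVS2-705; cells were treated 2 days at 37C with 500 nM antisense PNA as positive control.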
# [3] = target: Ubiquitin carboxyl-terminal hydrolase 1 (Homo sapiens) (UniProt O94782); experiment: Inhibitors of USP1/UAF1: Pilot qHTS (AID 504865); conditions: purified USP1/UAF1, Ub-rhodamine cleavage fluorescence; series mostly up to 114 µM; also: nearly all actives have a fitted effect of over 35% in size; also: potency is read from the fitted curve at half-maximal effect
# Procedure, shortened: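 Deubiquitinase activity followed as kinetic rhodamine fluorescence release from 150 nM Ub-Rho. 1 nM USP1/UAF1 with compound, after 15 min room-temperature preincubation, in HEPES pH 7.8 buffer containing TCEP, EDTA, BSA and Tween-20.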
# [4] = Confirmation and Secondary Assay for Modulators of Hemoglobin Beta Chain Splicing at IVS2 654 locus (AID 910); conditions: HeLa EGFP-654 splicing reporter, GFP fluorescence, 48 h; series mostly up to 46.1 µM;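 also: HeLa cells stably carrying EGFP split by mutant beta-globin IVS2-654 intron; per-well total GFP intensity by laser scanning cytometry after 2-day treatment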
# Procedure, shortened: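 Readout: per-well total peak green fluorescence (488 nm ex, 500–520 nm em) from objects 5–250 µm, reflecting correct splicing of an EGFP-654 reporter. Compounds were applied for 2 days at 37 °C to overnight-plated HeLa EGFP-654 cells; controls were DMSO and 500 nM IVS2-654 PNA.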
# [5] = target: Cytochrome P450 3A4 (Homo sapiens) (UniProt P08684); experiment: qHTS Assay for Activators of Cytochrome P450 3A4 (AID 885); conditions: recombinant CYP3A4, Luciferin-PPXE luminescence, 60 min; series mostly up to 57.1 µM; also: nearly all actives have a fitted effect of over 65% in size
# Procedure, shortened: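 Human CYP3A4 (20 nM) with Luciferin-PPXE at 25 uM (its KM) in 200 mM KPO4; 10 min compound preincubation, then NADPH regeneration and 60 min reaction at RT. Luciferin read by luminescence; normalized to 57 uM ketoconazole full inhibition.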
# [6] = target: Mitogen-activated protein kinase 10 (Mus musculus) (UniProt Q61831); experiment: JNK3 AlphaScreen Assay (AID 530; active = well fitted curve in either direction with a large enough effect, not every such curve was filed as active;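 also: kinase came from lysate of stimulated human HepG2 cells; signal reports phosphorylation of biotinylated GST-cJun 1-79 at Ser73 with 10 µM ATP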); conditions: JNK3 lysate, c-Jun phosphorylation; series mostly up to 57.1 µM
# Procedure, shortened: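 Room-temperature AlphaScreen kinase assay; pre-activated HepG2 lysate as JNK3 source, biotin-GST-cJun(1-79) substrate, 10 uM ATP, compound 15 min preincubation.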
# Ubiquitin carboxyl-terminal hydrolase 1 (Homo sapiens), sequence (O94782 whole entry, looked up): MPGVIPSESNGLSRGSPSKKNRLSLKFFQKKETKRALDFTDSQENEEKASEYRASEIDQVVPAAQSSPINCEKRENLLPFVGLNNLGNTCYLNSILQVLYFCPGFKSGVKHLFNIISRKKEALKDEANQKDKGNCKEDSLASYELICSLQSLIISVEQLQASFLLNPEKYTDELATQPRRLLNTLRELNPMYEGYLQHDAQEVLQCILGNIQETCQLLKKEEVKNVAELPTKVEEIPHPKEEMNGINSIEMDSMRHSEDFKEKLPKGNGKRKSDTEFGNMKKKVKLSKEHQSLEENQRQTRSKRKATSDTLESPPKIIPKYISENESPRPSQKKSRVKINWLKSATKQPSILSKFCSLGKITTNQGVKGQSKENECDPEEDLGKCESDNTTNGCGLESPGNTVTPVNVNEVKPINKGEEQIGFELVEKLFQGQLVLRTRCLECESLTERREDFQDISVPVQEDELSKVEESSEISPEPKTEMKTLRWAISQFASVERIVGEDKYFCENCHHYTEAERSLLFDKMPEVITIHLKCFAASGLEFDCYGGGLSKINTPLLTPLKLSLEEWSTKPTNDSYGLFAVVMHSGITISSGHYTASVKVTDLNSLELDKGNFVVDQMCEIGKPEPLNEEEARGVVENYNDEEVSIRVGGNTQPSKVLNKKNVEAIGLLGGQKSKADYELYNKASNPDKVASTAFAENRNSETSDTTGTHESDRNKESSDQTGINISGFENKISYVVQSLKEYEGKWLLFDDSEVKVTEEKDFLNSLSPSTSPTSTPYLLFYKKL
# Cytochrome P450 3A4 (Homo sapiens), sequence (P08684 whole entry, looked up): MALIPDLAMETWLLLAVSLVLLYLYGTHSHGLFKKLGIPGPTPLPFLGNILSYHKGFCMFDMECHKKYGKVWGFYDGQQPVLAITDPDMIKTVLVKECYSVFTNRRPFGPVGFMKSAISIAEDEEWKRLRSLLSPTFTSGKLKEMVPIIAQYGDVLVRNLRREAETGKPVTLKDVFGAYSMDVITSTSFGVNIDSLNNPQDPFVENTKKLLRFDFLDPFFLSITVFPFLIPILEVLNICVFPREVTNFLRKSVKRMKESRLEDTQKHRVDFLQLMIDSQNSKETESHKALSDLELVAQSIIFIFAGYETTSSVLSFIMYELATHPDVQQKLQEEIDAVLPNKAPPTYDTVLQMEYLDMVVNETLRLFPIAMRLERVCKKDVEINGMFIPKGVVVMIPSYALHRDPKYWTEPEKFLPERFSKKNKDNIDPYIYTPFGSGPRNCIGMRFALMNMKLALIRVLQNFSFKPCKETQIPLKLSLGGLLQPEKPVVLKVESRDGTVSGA
smiles,measurement,setting,value
O=C1C=CC2=C3c4cc(O)c(O)cc4C[C@]3(O)COC2=C1,Potency,[1],inactive
same,outcome,[2],inactive
same,Potency,[3],inactive
CC(=O)OC1CC[C@@]2(C)C3CC[C@@]4(C)C(CC5O[C@@]6(CCC(C)CO6)C(C)C54)C3CC[C@@H]2C1 (some centres undefined),Potency,[1],inactive
same,outcome,[4],inactive
same,outcome,[2],inactive
same,Potency,[3],inactive
CC(CCC(=O)O)C1CCC2C3C(=O)CC4CC(=O)CC[C@@]4(C)C3CC(=O)[C@]12C (some centres undefined),Potency,[1],inactive
same,outcome,[4],inactive
same,outcome,[2],inactive
same,Potency,[3],inactive
CC1c2cccc(O)c2C(O)=C2C(=O)[C@]3(O)C(O)=C(C(N)=O)C(=O)C(N(C)C)C3C(O)C21 (some centres undefined),Potency,[1],inactive
same,outcome,[2],inactive
same,Potency,[3],inactive
COC(=O)C1OC(=O)C2OC23[C@]2(C)C(OC(C)=O)CC4C(C)(C)C(=O)CC[C@]4(C)C2CC[C@@]13C (some centres undefined),Potency,[1],inactive
same,outcome,[4],inactive
same,outcome,[2],inactive
same,Potency,[3],inactive
C[C@]12CCC(=O)C=C1CCC1C2C(O)C[C@]2(C)C1CC[C@]2(O)C(=O)COC(=O)CCC(=O)O (some centres undefined),Potency,[1],inactive
same,outcome,[4],inactive
same,outcome,[2],inactive
same,Potency,[3],inactive
COc1cc2c(cc1OC)C(=O)OC2,Potency,[5],inactive
same,outcome,[4],inactive
same,outcome,[2],inactive
same,Potency,[3],inactive
CC1O[C@@H](O[C@@H]2C(O)C[C@H](O[C@@H]3C(O)C[C@@H](OC4CC[C@@]5(C)C6CC[C@]7(C)C(C8=CC(=O)OC8)CC[C@@]7(O)C6CC[C@@H]5C4)OC3C)OC2C)CC(O)[C@H]1O (some centres undefined),Potency,[1],inactive
same,outcome,[2],inactive
same,Potency,[3],inactive
CC(=O)OC(C)(C)C1Cc2cc3ccc(=O)oc3cc2O1 (centres undefined),Potency,[1],inactive
same,outcome,[4],inactive
same,outcome,[2],inactive
same,Potency,[3],inactive
O=C1CC(c2ccccc2O)Oc2ccc(O)cc21 (centres undefined),Potency,[5],inactive
same,Potency,[3],inactive
COc1ccc(-c2oc3ccccc3c(=O)c2O)cc1,Potency,[5],inactive
same,Potency,[3],inactive
COC(=O)CCC(C)C1CCC2C3C(C[C@H](O)C12C)C1(C)CC[C@@H](O)CC1C[C@H]3O (some centres undefined),Potency,[5],inactive
same,Potency,[3],inactive
Nc1nc2c(ncn2C2CC(O)C(CO)O2)c(=O)[nH]1 (centres undefined),Potency,[1],inactive
same,outcome,[2],inactive
same,Potency,[3],inactive
COc1cc(C(C)=O)cc(OC)c1O,Potency,[1],inactive
same,outcome,[4],inactive
same,outcome,[2],inactive
same,Potency,[3],inactive
Cc1cc(O)c(C)c(O)c1C(=O)O,Potency,[1],inactive
same,outcome,[2],inactive
same,Potency,[3],inactive
CC1C(NC(=O)/C(=N/OC(C)(C)C(=O)O)c2csc(N)n2)C(=O)N1S(=O)(=O)O (centres undefined),Potency,[1],inactive
same,outcome,[2],inactive
same,Potency,[3],inactive
COC(=O)CC1[C@@]2(C)C[C@]34OC5(C)OC6(C7CC(=O)OC(c8ccoc8)[C@]7(C)CCC6(O5)[C@]13C)C(OC(C)=O)[C@]4(OC(C)=O)C2OC(C)=O (some centres undefined),Potency,[5],inactive
same,outcome,[4],inactive
same,Potency,[3],inactive
CC1/C=C/C=C/C=C/C=C/C=C/C=C/C=C/C(OC2OC(C)C(O)C(N)C2O)CC2O[C@@](O)(CC(O)CC(O)C(O)CCC(O)CC(O)CC(=O)OC(C)[C@H](C)C1O)CC(O)C2C(=O)O (some centres undefined),Potency,[1],inactive
same,outcome,[2],inactive
same,Potency,[3],56.2 µM (active)
O=C(O)/C=C/C=C/c1ccccc1,Potency,[1],inactive
same,outcome,[4],inactive
same,outcome,[2],inactive
same,Potency,[3],inactive
CNC1C(O)C2OC3OC(C)CC(=O)[C@@]3(O)O[C@H]2[C@H](NC)C1O (some centres undefined),outcome,[4],inactive
same,outcome,[2],inactive
same,Potency,[3],inactive
COc1ccc(CNC(=O)[C@H](C)[C@@H]2C[C@@]2(C)[C@@H](NC(=O)OCc2ccccc2)c2ccccc2)cc1OC,outcome,[6],inactive
COC(=O)CC1[C@@]2(C)C[C@@]34OC5(C)OC6(CC[C@@]7(C)C(c8ccoc8)OC(=O)C(C(C)=O)C7[C@]6(O5)C(O)[C@@]3(O)C2O)[C@]14C (some centres undefined),Potency,[5],inactive
same,outcome,[2],inactive
same,Potency,[3],inactive
COc1ccc(-c2coc3cc(OC)cc(OC)c3c2=O)cc1,outcome,[4],inactive
same,outcome,[2],inactive
same,Potency,[3],inactive
CNC1C(O)C(O[C@H]2C(O)[C@@H](OC3OC(CN)=CCC3N)[C@H](N)C[C@@H]2N)OC[C@]1(C)O (some centres undefined),outcome,[4],inactive
same,outcome,[2],inactive
same,Potency,[3],inactive
CNCC(O)c1cccc(O)c1 (centres undefined),outcome,[4],inactive
same,Potency,[3],inactive
O=c1c2cc(O)c(O)cc2oc2cc(O)c(C3OC(CO)C(O)C(O)C3O)c(O)c12 (centres undefined),Potency,[5],inactive
same,outcome,[4],inactive
same,outcome,[2],inactive
same,Potency,[3],inactive
CNC(=O)C1(C)C=CCN1C(=O)c1ccccc1 (centres undefined),outcome,[6],inactive
NCC1O[C@H](O[C@@H]2C(O)[C@H](O[C@H]3OC(CO)C(O)C(N)C3O)[C@@H](N)C[C@H]2N)[C@@H](N)CC1O (some centres undefined),outcome,[2],inactive
same,Potency,[3],inactive
COc1ccc(-c2cc(=O)c3cc(OC)ccc3o2)cc1,Potency,[5],inactive
same,outcome,[4],inactive
same,outcome,[2],inactive
same,Potency,[3],inactive
COC(=O)[C@@]1(Cc2ccc(OC)cc2)[C@H]2c3cc(C(=O)N(C)C)n(Cc4ccc(C)o4)c3C[C@H]2CN1C(=O)c1ccccc1,outcome,[6],inactive
CCc1c2c(nc3ccc(OC)cc13)OC(CC)C2 (centres undefined),outcome,[6],inactive
CCCC[C@@H]1C[C@H]1C(NC(=O)c1ccccc1)c1ccc(C(F)(F)F)cc1 (some centres undefined),outcome,[6],inactive
C=C1C(=O)OC2C1CC/C(C)=C/CCC1(C)OC21 (centres undefined),Potency,[5],inactive
same,outcome,[4],inactive
same,outcome,[2],inactive
same,Potency,[3],inactive
COC(=O)[C@@H]1C[C@H]1[C@@H](NS(=O)(=O)c1ccc2ccccc2c1)c1ccccc1,outcome,[6],inactive
COc1ccc(C2COc3c(ccc(O)c3OC)C2)c(OC)c1O (centres undefined),Potency,[5],inactive
same,outcome,[2],inactive
same,Potency,[3],inactive
CC(Cc1ccccc1)C(=O)Nc1ccccc1 (centres undefined),outcome,[6],inactive
COC(=O)[C@H]1C[C@@H]1[C@H](NS(=O)(=O)c1ccc2ccccc2c1)c1ccccc1,outcome,[6],inactive
CCCC[C@@H]1C[C@H]1C(NC(=O)c1ccccc1)c1ccc(C(=O)OC)cc1 (some centres undefined),outcome,[6],inactive
CS(C)(=O)=O,Potency,[5],inactive
same,outcome,[2],inactive
same,Potency,[3],inactive
COC(=O)[C@@]1(Cc2ccc(OC)cc2)[C@H]2c3cc(C(=O)N(C)C)n(Cc4ccc(S(C)(=O)=O)cc4)c3C[C@H]2CN1C(=O)c1ccccc1,outcome,[6],inactive
Cc1nnc(SCC2=C(C(=O)O)N3C(=O)C(NC(=O)Cn4cnnn4)[C@@H]3SC2)s1 (some centres undefined),outcome,[4],inactive
same,outcome,[2],inactive
same,Potency,[3],inactive
